The list is not random: actives were taken first. Their share in the collection is about 3.5%.
14-3-3 Bad inh = inhibitors of 14-3-3 zeta/Bad binding, primary screen, biochemical, TR-FRET, bovine 14-3-3 zeta | TR-FRET 14-3-3zeta/Dy647-pBad peptide displacement, 1 h | inhibition, % at 21.7 µM | 220,000 tested, 0.71% active;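 active = inhibition above about 70%, limit read from the data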;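 note: 0% = full 14-3-3 plus peptide FRET controls and 100% = background without 14-3-3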
Target sequence (P63103 whole entry, looked up): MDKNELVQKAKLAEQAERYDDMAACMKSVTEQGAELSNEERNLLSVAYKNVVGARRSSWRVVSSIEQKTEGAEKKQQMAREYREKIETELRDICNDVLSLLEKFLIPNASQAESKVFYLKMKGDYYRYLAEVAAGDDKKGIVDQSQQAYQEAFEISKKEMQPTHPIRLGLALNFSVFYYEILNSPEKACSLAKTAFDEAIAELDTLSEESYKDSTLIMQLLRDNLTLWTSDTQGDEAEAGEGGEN
Mcl1-Bid inh = Mcl-1/Bid binding inhibitors, primary screen, biochemical, TR-FRET, 1536-well; TR-FRET Mcl-1/Bid-Dy647 peptide binding; 220,000 tested, 0.97% active; inhibition, % at 21.7 µM; Induced myeloid leukemia cell differentiation protein Mcl-1 (Homo sapiens), Q07820;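 active = compounds that cut the binding signal by more than half at the single screening dose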;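 note: His-tagged Mcl-1 with europium anti-His antibody binding Bid BH3 peptide; 0% = Mcl-1 plus peptide wells and 100% = peptide-only wells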
Target sequence (Q07820 whole entry, looked up): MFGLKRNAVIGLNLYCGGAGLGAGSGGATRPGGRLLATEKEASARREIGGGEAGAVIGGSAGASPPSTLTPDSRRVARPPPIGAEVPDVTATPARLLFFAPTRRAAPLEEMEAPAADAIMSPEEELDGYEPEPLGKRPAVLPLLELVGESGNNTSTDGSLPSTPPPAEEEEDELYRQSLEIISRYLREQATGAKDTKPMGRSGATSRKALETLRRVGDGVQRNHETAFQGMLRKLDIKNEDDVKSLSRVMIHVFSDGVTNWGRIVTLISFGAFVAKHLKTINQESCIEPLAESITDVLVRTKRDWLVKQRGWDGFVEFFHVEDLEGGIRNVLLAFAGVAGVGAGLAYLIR
Hck-Nef inh = inhibitors of Nef-activated human Hck kinase, primary screen, biochemical, Z-Lyte FRET, 384-well, Hck-YEEI | AID 463187, 2010 | Recombinant Hck-YEEI plus Nef, Z-Lyte FRET kinase assay | inhibition, % at 20 µM | 220,000 tested, 0.68% active | Tyrosine-protein kinase HCK (Homo sapiens), P08631;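 active = Hck-Nef kinase inhibition above about 50%, limit read from the data; inactive = inhibition below that limit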;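 note: 0% = DMSO with Hck plus Nef and 100% = Hck alone without Nef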
eIF4E 4G PPI = eIF4E–eIF4G protein interaction inhibitors, primary screen, biochemical, uHTS, TR-FRET, eIF4GI fragment; Eukaryotic translation initiation factor 4E (Mus musculus) + Eukaryotic translation …; TR-FRET eIF4E-eIF4GI(517-606) binding, 2 h; inhibition, % at 21.7 µM; 220,000 tested, 0.37% active;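 active = inhibition above about 30%, limit read from the data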;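 note: 0% = full FRET control wells and 100% = background wells lacking eIF4GI fragment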
Bim-Mcl-1 = inhibitors of Bim peptide binding to Mcl-1, primary screen, biochemical, bead-based flow cytometry, multiplex. Induced myeloid leukemia cell differentiation protein Mcl-1 (Homo sapiens), Q07820. Bim peptide-Mcl-1 binding. inhibition, % at 10 µM. 190,000 tested, 0.1% active. AID 1009, 2008; in the data active = inhibition above about 40%;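 note: 0% = no compound tracer wells and 100% = peptide blocker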
Mcl1-Noxa inh = Mcl-1/Noxa binding inhibitors, primary screen, biochemical, TR-FRET, 1536-well | Induced myeloid leukemia cell differentiation protein Mcl-1 (Homo sapiens), Q07820 | TR-FRET Mcl-1/Noxa peptide binding, 2 h | inhibition, % at 21.7 µM | 220,000 tested, 1.5% active;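 active = compounds that cut the protein-peptide binding signal by more than 50% relative to plate controls in a single-dose test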;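 note: His-tagged Mcl-1 with rhodamine Noxa BH3 peptide and terbium anti-His antibody; 0% = Mcl-1 plus Noxa peptide wells and 100% = peptide-only wells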
* hit, by the source's call; . = no result given; [ ] = dose if it differs, or a comment.

SMILES	14-3-3 Bad inh	Mcl1-Bid inh	Hck-Nef inh	eIF4E 4G PPI	Bim-Mcl-1	Mcl1-Noxa inh
COc1ccc(/C=N/NC(=O)c2nn(-c3ccc(Cl)cc3)c(=O)c3c(N)scc23)cc1	-9	-17	-17	-3	0	57*
COc1cc(OC)cc(-c2n[nH]c(=S)n2-c2ccc3c(c2)OCCO3)c1	-2	-29	-13	-3	-5	51*
COc1cc(NC(=O)CN2CCN(Cc3ccc4c(c3)OCO4)CC2)cc(OC)c1	82*	36	8	3	-1	34
O=C(CN(c1cccc(Cl)c1)S(=O)(=O)c1ccc(Cl)cc1)N1CCc2ccccc2C1	-3	9	4	3	-3	24
Cc1ccc(NC(=S)NC2CCCCC2)cc1S(=O)(=O)N(C)C	-10	-24	33	0	0	6
CC1CC(=O)c2c(cc3c(-c4c(O)cc(O)c5c(O)c6c(cc45)OC(C)CC6=O)c(O)cc(O)c3c2O)O1 (stereo unspecified)	6	47	22	27	0	93*
Cc1cccc(C(=O)N2CCc3cc(-c4nc(NC(=O)Cn5nnc6ccccc6c5=O)sc4C)ccc32)c1	12	67*	11	6	-4	51*
COc1ccc(C2CC(c3ccccc3)=NN2C(=O)COC(=O)c2nc3nc(C)cc(C)n3n2)cc1 (stereo unspecified)	27	-12	24	-2	-2	23
O=C(CCC(=O)OCc1ccc(C(=O)Oc2ccccc2)cc1)Nc1cccc2ccccc12	8	1	1	0	0	-11
O=C1NC(=Nc2ccc(Cl)cc2)/C(=C/c2ccco2)S1	81*[fluorescence artefact?]	57*	12	20	4	66*
Cc1[nH]c2ccccc2c1C(=O)COC(=O)C1CC(=O)N(Cc2ccco2)C1 (stereo unspecified)	8	-32	3	3	-5	-3
Cc1ccc(NC(=O)c2ccc3ccccc3n2)cc1S(=O)(=O)N1CCOCC1	6	1	6	-1	2	8
CC(O)CNC(=O)C1CCN(Cc2ccc(OCc3ccccc3)cc2)CC1 (stereo unspecified)	-2	63*	0	5	-6	31
COc1ccc(-c2nnc(SCC(=O)c3ccc(C)o3)o2)cc1	2	11	-1	2	-3	-7
O=C1Nc2ccccc2C1=Nc1ccc(S(=O)(=O)Nc2nccs2)cc1	1	-53	67*	-1	.	20
Cc1c(O)cc2n(c1=O)-c1ccc(Cl)cc1C2(C)C	6	-3	3	0	-32	10
O=C(Oc1ccc(=O)n(-c2ccccc2)n1)c1ccc(Cl)cc1	48	5	1	7	-2	3
COc1ccc(C2(C(=O)Nc3ccc(C(=O)O)cc3)CCOCC2)cc1	-13	59*	4	4	0	-5
Cc1ccsc1CNC(=O)c1c(-c2ccccc2)noc1C	0	-9	4	3	.	10
COc1ccc(NC(C)=O)cc1S(=O)(=O)Nc1ccc2c(c1)OCCO2	-12	-38	4	-2	0	-6
COCCCNC(=O)c1ccc(CS(=O)(=O)Cc2cccc(C)c2)o1	-6	-1	0	1	0	11
Nc1[nH]n2c(=O)cc(-c3ccccc3)nc2c1N=Nc1ccc2c(c1)OCO2	-14	-57	31	3	3	60*
CC1CCN(CCCCOc2ccc([N+](=O)[O-])cc2)CC1	51	10	0	4	-3	9
Oc1[nH]c2ccccc2c1/C=N/N1CCCCC1	-6	93*	-1	-9	0	-6
CC(O)CNc1nc2ccccc2n1CC(=O)NCCc1ccc(Cl)cc1 (stereo unspecified)	53	-43	3	34*	-1	-18
SMILES	14-3-3 Bad inh	Mcl1-Bid inh	Hck-Nef inh	eIF4E 4G PPI	Bim-Mcl-1	Mcl1-Noxa inh
CCOC(=O)C(C)n1ncn2cccc2c1=O (stereo unspecified)	3	0	1	43*[fluorescence artefact?]	1	12
COc1cccc(/C=N/n2c(SC)nnc2-c2ccccc2)c1O	-18	-98	-8	-2	0	51*
Cc1c(C(=O)C(=O)N2CC=C(c3ccccc3)CC2)c2ccccc2n1C	7	-12	-2	-2	-6	-13
CCOC(=O)c1sc2nc3c(SCC(=O)O)cc(C(=O)c4ccccc4O)cn3c(=O)c2c1C	56	-17	-7	23	0	66*
NC(=O)Cn1c(=O)n(Cc2ccco2)c(=O)c2c3c(sc21)CCCCC3	-4	-18	0	7	-1	64*
CC(C)c1ccc(N=C2N=C(N)c3ccccc32)cc1	-2	-6	18	1	.	0
Cc1cc(-c2csc(NC(=O)c3ccc(C#N)cc3)n2)c(C)n1Cc1ccccc1	-5	-22	-2	6	-2	12
Cc1ccc(S(=O)(=O)Nc2ccc(Oc3cccnc3)nc2)cc1	-13	-9	-13	2	.	27
CCOc1ccccc1NC(=O)C1CCN(S(=O)(=O)c2cccc3cccnc23)CC1	1	-15	3	57*[fluorescence artefact?]	1	-6
O=C1CCCN1CCCNc1ncnc2sccc12	-6	-20	34	1	-2	-6
O=C(CSc1nc2cc(Cl)c(Cl)cc2[nH]1)c1ccc2c(c1)OCO2	-7	16	6	2	.	57*
CC1CC(C)CN(C(=S)Nc2ccc3nc4n(c(=O)c3c2)CCCCC4)C1 (stereo unspecified)	-18	-65	2	-4	-1	4
CCOc1ccc(NC(=O)CC2SC(=O)N(c3ccccc3)C2=O)cc1 (stereo unspecified)	-6	-37	26	-3	-5	-10
C[C@@H]1CN=C2N(CCNC(=O)CCC3CCCCC3)[C@H](Cc3ccc(O)cc3)CN21	0	-2	-10	23	1	13
O=C(CSc1ccsc1[N+](=O)[O-])NCc1ccccc1	-17	-12	27	2	-3	46
CC1=NN(c2cccc(C(=O)O)c2)C(=O)/C1=C\C=C\c1ccco1	27	-16	18	21	0	98*
CCCCc1ccc(-c2csc(/C(C#N)=C\c3ccc(C)o3)n2)cc1	-4	-9	4	-3	-2	-12
Cc1ccc(C)c(N2CCN(C(=O)C(Cc3ccccc3)n3cccc3)CC2)c1 (stereo unspecified)	9	-12	1	67*[fluorescence artefact?]	2	6
CN(CC(=O)O)c1ccc(C(F)(F)F)cc1[N+](=O)[O-]	-14	-23	-15	3	-3	7

Screens as filed in PubChem.
